The nature of test [1]: qHTS assay to test for compound auto fluorescence at 535 nm (green) in HEK293 cells (AID 720680). (Quantitative high-throughput screening tests each substance at several concentrations.)
Test [2] can be described thus: qHTS assay to test for compound auto fluorescence at 460 nm (blue) in HEK293 cell free culture (AID 720681). Summed up: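 Blue fluorescence (Ex 405/Em 460 nm, triamterene-equivalent) was read immediately after pin transfer of compound or DMSO into medium (DMEM, 10% FBS) without cells.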
A short description of test [3]: qHTS assay to test for compound auto fluorescence at 535 nm (green) in HEK293 cell free culture (AID 720682). Summed up:
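Each library compound, or DMSO control, is added by pintool to medium alone, comprising DMEM and 10% FBS. Emission at 535 nm following 485 nm excitation is quantified against fluorescein.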

The nature of test [4]: qHTS assay to test for compound auto fluorescence at 590 nm (red) in HEK293 cell free culture (AID 720683). Summed up:
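Red-channel autofluorescence of compounds in culture medium (DMEM, 10% FBS), no cells, measured at 540/590 nm. Rose Bengal sodium is the reference fluorophore for equivalence.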

The nature of test [5]: qHTS assay to test for compound auto fluorescence at 590 nm (red) in HepG2 cell free culture (AID 720684). Summed up:
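Cell-free; medium MEM + 10% FBS; compound or DMSO added by pintool; read Ex 540/Em 590 nm; Rose Bengal sodium as red reference fluorophore.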

Test [6] can be described thus: qHTS assay to test for compound auto fluorescence at 460 nm (blue) in HepG2 cell free culture (AID 720685). Summed up:
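Cell-free plates of MEM plus 10% FBS received 23 nL compound or DMSO vehicle; blue-channel (405/460 nm) intensity scored against triamterene as reference fluorophore.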

The nature of test [7]: qHTS assay to test for compound auto fluorescence at 535 nm (green) in HepG2 cell free culture (AID 720686).
Test [8] is described as follows: qHTS assay to test for compound auto fluorescence at 460 nm (blue) in HepG2 cells (AID 720687). Summed up:
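Blue-channel autofluorescence (Ex/Em 405/460 nm, triamterene-equivalent) was measured after 1 hr compound exposure at 37 C, 5% CO2. Cells were HepG2, plated overnight at 37 C in MEM plus 10% FBS.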

Test [9] has as its target Glucocorticoid receptor (Homo sapiens) (UniProt P04150). Kind of test: qHTS assay to identify small molecule agonists of the glucocorticoid receptor (GR) signaling pathway (AID 720691; active = well fitted activation curve with a large enough effect in the signal ratio in the repeat runs, not every such curve was filed as active; the % refers to the signal ratio). Summed up: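 Cells: GR-bla HeLa, endogenous GR with stably integrated GRE-beta-lactamase reporter. Treatment 18 h, 37 C, compounds delivered in DMSO. Detection via LiveBLAzer B/G FRET substrate, 2 h RT, fluorescence intensity.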

Test [10] shares this target. As to the kind of experiment: qHTS assay to identify small molecule antagonists of the glucocorticoid receptor (GR) signaling pathway (AID 720692; active = well fitted inhibition curve with a large enough effect in the signal ratio in the repeat runs, not every such curve was filed as active; the % refers to the signal ratio; note: potency is the fitted concentration of half-maximal effect). Summed up:
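Quantitative HTS in antagonist format: HeLa cells expressing endogenous GR and a stably integrated GRE-bla reporter, stimulated with 5 nM dexamethasone (final) alongside test compounds for 18 h.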

Test [11] is described as follows: qHTS assay to identify small molecule antagonists of the glucocorticoid receptor (GR) signaling pathway - cell viability counter screen (AID 720693). Note: nearly all actives have a fitted effect of over 55% in size.
Test [12] can be described thus: qHTS assay for identifying genotoxic compounds that show differential cytotoxicity against isogenic chicken DT40 cell lines with known DNA damage response pathways - wild type cell line (AID 743012). Note: nearly all actives have a fitted effect of over 60% in size. Note: potency is the fitted concentration of half-maximal effect. Summed up:
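Luminescent ATP viability signal (CellTiter-Glo, 30 min RT) recorded after wild type DT40 cells were incubated with compounds for 40 h at 37 C/5% CO2.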

Test [13] can be described thus: qHTS assay for identifying genotoxic compounds that show differential cytotoxicity against isogenic chicken DT40 cell lines with known DNA damage response pathways - Rev3 mutant cell line (AID 743014). Note: nearly all actives have a fitted effect of over 55% in size. Note: potency is the fitted concentration of half-maximal effect.
Test [14] can be described thus: qHTS assay for identifying genotoxic compounds that show differential cytotoxicity against isogenic chicken DT40 cell lines with known DNA damage response pathways - Rad54/Ku70 mutant cell line (AID 743015). Note: nearly all actives have a fitted effect of over 60% in size. Note: potency is the fitted concentration of half-maximal effect.
Test [15] is described as follows: qHTS assay to identify small molecule antagonists of the androgen receptor (AR) signaling pathway - cell viability counter screen (AID 743033; note: nearly all actives have a fitted effect of over 45% in size).
Test [16] can be described thus: qHTS assay to identify small molecule antagonists of the androgen receptor (AR) signaling pathway using the MDA cell line - cell viability counter screen (AID 743041; note: nearly all actives have a fitted effect of over 45% in size). Summed up: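 Viability read by CellTiter-Fluor fluorescence in the same wells as the antagonist screen, added after 15.5 h of a 16 h, 37C exposure. Human breast carcinoma MDA-kb2 AR-luc cells, compounds co-dosed with agonist R1881.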

In test [17] the target is Androgen receptor (Homo sapiens) (UniProt P10275). As to the kind of experiment: qHTS assay to identify small molecule antagonists of the androgen receptor (AR) signaling pathway (AID 743035; active = well fitted inhibition curve with a large enough effect in the signal ratio in the repeat runs, not every such curve was filed as active; the % refers to the signal ratio; note: potency is the fitted concentration of half-maximal effect). Summed up: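 Quantitative HTS of the Tox21 10K library used HEK293 AR-UAS-bla cells stimulated with R1881 alongside compound for 16 h at 37C, followed by beta-lactamase FRET detection (LiveBLAzer B/G, 2 h, RT).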

Test [18] has the same target. Kind of test: qHTS assay to identify small molecule agonists of the androgen receptor (AR) signaling pathway (AID 743036; active = well fitted activation curve with a large enough effect in the signal ratio in the repeat runs, with a control signal flat, not every such curve was filed as active; the % refers to the signal ratio). Summed up:
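Following a 4 h settling period, AR-UAS-bla HEK293 cells were dosed with compounds for 16 h at 37C. A 2 h room-temperature incubation with LiveBLAzer B/G FRET substrate preceded the fluorescence measurement.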

The target is the same in test [19]. Kind of test: qHTS assay to identify small molecule agonists of the androgen receptor (AR) signaling pathway using the MDA cell line (AID 743040; note: nearly all actives have a fitted effect of over 20% in size). Summed up: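 Luciferase agonist assay: 16 h compound exposure at 37C without CO2 in MDA-kb2 AR-luc cells, whose MMTV promoter responds to both AR and GR. Luminescence measured after 30 min room-temperature incubation with ONE-Glo.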

Test [20] has the same target. As to the kind of experiment: qHTS assay to identify small molecule antagonists of the androgen receptor (AR) signaling pathway using the MDA cell line (AID 743042; note: nearly all actives have a fitted effect of over 55% in size). Summed up:
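Antagonist mode: compounds plus R1881 agonist added to MDA-kb2 AR-luc cells, incubated 16 h at 37C. Luciferase reporter luminescence quantified, with multiplexed CellTiter-Fluor readout for cell viability.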

Values without a mark were called inactive. Inconclusive results are not listed. Active and inactive are the calls of the source. Unless noted, calls come from the whole dose curve; as a rule, active = well fitted curve in the direction sought with a large enough effect in the repeat runs; inconclusive = weak or mixed curves; inactive = no such curve, though single readings can be large; an effect the other way counts as inactive or inconclusive.

Chain of Glucocorticoid receptor (Homo sapiens) (P04150 whole entry, looked up): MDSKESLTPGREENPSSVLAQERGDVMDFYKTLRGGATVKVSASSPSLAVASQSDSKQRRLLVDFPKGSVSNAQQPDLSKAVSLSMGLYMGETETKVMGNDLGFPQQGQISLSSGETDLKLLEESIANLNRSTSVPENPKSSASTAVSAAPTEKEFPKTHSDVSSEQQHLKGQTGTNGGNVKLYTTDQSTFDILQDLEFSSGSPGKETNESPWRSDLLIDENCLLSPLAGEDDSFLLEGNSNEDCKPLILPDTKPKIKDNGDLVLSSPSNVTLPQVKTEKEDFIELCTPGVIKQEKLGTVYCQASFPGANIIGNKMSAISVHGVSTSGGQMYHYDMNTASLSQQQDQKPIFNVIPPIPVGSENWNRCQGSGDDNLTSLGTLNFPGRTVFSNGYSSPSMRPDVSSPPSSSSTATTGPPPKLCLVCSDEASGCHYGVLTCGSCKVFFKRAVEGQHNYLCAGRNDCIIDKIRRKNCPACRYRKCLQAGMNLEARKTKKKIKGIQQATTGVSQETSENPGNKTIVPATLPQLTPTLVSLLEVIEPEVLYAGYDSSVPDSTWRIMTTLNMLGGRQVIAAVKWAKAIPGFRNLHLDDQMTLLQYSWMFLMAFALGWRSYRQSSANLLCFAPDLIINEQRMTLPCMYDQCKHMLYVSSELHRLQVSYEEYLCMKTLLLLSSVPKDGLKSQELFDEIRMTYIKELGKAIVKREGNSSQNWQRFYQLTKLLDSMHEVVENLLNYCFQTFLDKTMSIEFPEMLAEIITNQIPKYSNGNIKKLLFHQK
Chain of Androgen receptor (Homo sapiens) (P10275 whole entry, looked up): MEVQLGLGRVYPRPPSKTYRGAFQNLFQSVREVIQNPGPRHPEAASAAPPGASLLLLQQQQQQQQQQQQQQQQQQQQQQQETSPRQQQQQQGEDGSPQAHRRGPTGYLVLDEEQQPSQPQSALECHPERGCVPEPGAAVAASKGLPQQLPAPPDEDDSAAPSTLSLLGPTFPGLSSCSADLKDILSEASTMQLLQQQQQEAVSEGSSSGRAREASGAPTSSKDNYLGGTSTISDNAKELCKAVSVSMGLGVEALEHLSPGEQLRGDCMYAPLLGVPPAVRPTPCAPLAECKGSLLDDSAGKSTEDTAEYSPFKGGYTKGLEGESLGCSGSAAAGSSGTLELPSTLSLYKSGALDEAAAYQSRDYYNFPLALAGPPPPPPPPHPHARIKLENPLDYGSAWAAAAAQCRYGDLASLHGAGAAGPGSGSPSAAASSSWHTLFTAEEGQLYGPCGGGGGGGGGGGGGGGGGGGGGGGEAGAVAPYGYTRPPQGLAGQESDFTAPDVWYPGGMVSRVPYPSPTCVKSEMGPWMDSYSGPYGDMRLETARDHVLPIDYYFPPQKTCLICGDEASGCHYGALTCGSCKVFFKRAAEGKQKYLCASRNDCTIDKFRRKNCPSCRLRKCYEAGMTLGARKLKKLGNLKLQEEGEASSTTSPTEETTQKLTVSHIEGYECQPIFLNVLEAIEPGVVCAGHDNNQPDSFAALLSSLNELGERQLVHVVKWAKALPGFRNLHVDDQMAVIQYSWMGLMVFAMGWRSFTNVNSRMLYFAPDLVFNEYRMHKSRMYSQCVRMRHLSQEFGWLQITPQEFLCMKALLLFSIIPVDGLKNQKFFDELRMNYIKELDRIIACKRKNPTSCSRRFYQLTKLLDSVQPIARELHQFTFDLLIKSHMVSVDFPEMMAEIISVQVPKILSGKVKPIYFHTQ

In the case of `Cc1nnc2n1-c1sc(CCC(=O)N3CCOCC3)cc1C(c1ccccc1Cl)=NC2`, the result in test [1], in test [2], in test [3], in test [4], in test [5] and in [6] was inactive. Moreover, the call in [7], in test [8] and in [9] was inactive. Also, the Potency result in [10], in test [11], in test [12], in test [13], in test [14] and in test [15] was “inactive” throughout. The Potency entry in [16] was “inactive”.

`CCCCN(CCCCO)N=O`: the call in test [1], in [2], in test [3], in [4], in [5] and in test [6] was inactive. In addition, the compound was called inactive in test [7], in test [8] and in test [9]. For the same compound, the Potency result in [10], in test [11], in test [12], in test [13], in test [14] and in test [15] was “inactive” in each case. In addition, the Potency entry in test [16] is “inactive”.

With `c1cc[c]([Hg][c]2ccccc2)cc1`, the call in [1], in test [2], in test [3], in test [4], in test [5] and in test [6] was inactive. Also, the outcome in test [7], in [8], in [9], in [18] and in test [20] was inactive. Besides, the Potency in [10] is 0.347 µM (active); in test [12], 0.273 µM (active); in [13] it was 0.243 µM (active); in test [14] it was 0.193 µM (active); in test [17], 43.6 µM (active). Also, the Potency entry in test [11], in test [19] and in test [16] was “inactive” throughout.

For the compound `CNC(=O)Oc1ccc(N(C)C)c(C)c1`, the compound was classed as inactive in test [1], in test [2], in test [3], in test [4], in test [5] and in test [6]. Moreover, the outcome in [7], in test [8] and in test [9] was inactive. Moreover, the Potency entry in [10], in test [11] and in test [15] was “inactive” in each case. The values for the Potency in test [12], in test [13] and in test [14] were 54.5 µM (active), 34.4 µM (active) and 68.6 µM (active), respectively.

In the case of `BrCCCCCCBr`, the call in test [1], in test [2], in test [3], in test [4], in test [5] and in test [6] was inactive. The result in test [7], in [8] and in test [9] was inactive. Further, the Potency entry in [10], in [11], in test [12], in [13], in test [14] and in [15] was “inactive” in each case. Moreover, the Potency entry in test [16] is “inactive”.

Consider `CC(C)(C)C(=O)C(Oc1ccc(Cl)cc1)n1cncn1` (configuration not stated), for which the compound was classed as inactive in [1], in test [2], in test [3], in test [4], in [5] and in test [6]. For the same compound, the outcome in [7], in test [8] and in test [9] was inactive. For the same compound, the Potency result in test [10], in test [11], in [15] and in test [16] was “inactive” each time. The results for the Potency in test [12], in test [13] and in test [14] were 61.1 µM (active), 30.6 µM (active) and 30.6 µM (active), respectively.

As to `CCN(CC)c1nc(C)cc(OP(=S)(OC)OC)n1`, the compound was called inactive in test [1], in [2], in [3], in [4], in [5] and in test [6]. For the same compound, the result in test [7], in test [8] and in test [9] was inactive. Besides, the Potency result in [10], in test [11], in [15] and in test [16] was “inactive” each time. The Potency in [13] and in test [14] was 48.6 µM (active) each time.

Take `CCCCC(=O)Cl`: the result in test [1], in test [2], in test [3], in [4], in [5] and in [6] was inactive. Besides, the outcome in test [7], in [8] and in test [9] was inactive. Further, the Potency result in [10], in test [11], in test [12], in [14] and in test [16] was “inactive” throughout.
